PubChem BioAssay AID602282 (Johns Hopkins Ion Channel Center, 2012)
The whole screen tested about 1,100 compounds, of which about 1,000 (91%) were called active. The set was probably picked from earlier hits. A selection follows. Unmarked numbers belong to inactive results.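 Rule for the calls: active = inhibition above 3 SD of the buffer control wells (cut at about 41% in these data); inactive = the rest.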

Assay: reduced carbachol calcium response, RGS4-induced M3R cells, confirmation, RGS4 activator project, cell-based, HEK293 M3R/RGS4 inducible, calcium flux, duplicate (AID 602282);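 note: signal is the integrated peak-minus-minimum Fluo4 fluorescence over baseline ratio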
Conditions: carbachol calcium flux Fluo4, at 10 µM, hits give high values

Question: Which inhibition does the source give for `Cc1ccc(C)c(N2CCN(C(=O)CCCCCn3c(=S)[nH]c4ccc(N5CCOCC5)cc4c3=O)CC2)c1` here?
Answer: 92% (active)

Question: For `Cc1nn(C)cc1N1C(=O)c2cccc3c(N)ccc(c23)C1=O`, which inhibition is on record?
Answer: 97.5% (active)

Question: With `Cc1cccc(-c2nc3ccc(C(=O)NCCN4CCN(C)CC4)cc3nc2-c2cccc(C)c2)c1` as the compound, how does the inhibition read?
Answer: 93.5% (active)

Question: Which inhibition does the source give for `CCOC(=O)c1c(NC(=O)NC(C)(C)C)sc2c1CCN(C)C2` here?
Answer: 0% [the number is a placeholder, only the call stands]

Question: For `Cc1ccnc(SCCn2c(N(C)Cc3ccccc3)nc3c2c(=O)n(C)c(=O)n3C)n1`, which inhibition is on record?
Answer: 62% (active)

Question: Which inhibition does the source give for `OC(CN=c1sc2ccccc2n1CC(O)COc1ccccc1)COc1ccccc1` (stereo not given) here?
Answer: 91.5% (active)

Question: With `CN(C)S(=O)(=O)N1CCC(Oc2cccc(C(=O)NCCCC3CCCC3)c2)CC1` as the compound, how does the inhibition read?
Answer: 78.5% (active)

Question: With `O=S(=O)(c1ccc(Br)cc1)n1ccc2ccccc21` as the compound, how does the inhibition read?
Answer: 80.5% (active)

Question: For `CCc1ccccc1NC(=O)[C@@H]1CCC(=O)N1C1OC(=O)c2c1ccc(OC)c2OC` (stereo not given in full), which inhibition is on record?
Answer: 0% [the number is a placeholder, only the call stands]

Question: With `CCOC(=O)C1=C(NC(=S)NC(=O)c2ccccc2)c2ccccc2CC1(C)C` as the compound, how does the inhibition read?
Answer: 92% (active)

Question: Which inhibition does the source give for `CCC1CCCCN1CCCNC(=O)c1cc2c(Cl)nc3ccccc3c2s1` (stereo not given) here?
Answer: 93.5% (active)

Question: For `COc1ccc(-c2cc(C(=O)N(C)Cc3ccccc3)c3ccccc3n2)cc1`, which inhibition is on record?
Answer: 88.5% (active)

Question: With `O=C(c1cccs1)C1C(c2ccc(Br)cc2)NC(=S)NC1(O)C(F)(F)F` (stereo not given) as the compound, how does the inhibition read?
Answer: 93.5% (active)

Question: For `Cc1ccc(SCC(=O)c2cc(C)c(OC(=S)N(C)C)c(C)c2)cc1`, which inhibition is on record?
Answer: 88.5% (active)

Question: For `COc1cccc(/C=N/Nc2cc(C)nc(-c3ccccc3O)n2)c1O`, which inhibition is on record?
Answer: 93.5% (active)

Question: For `COc1cccc(-c2cc3nc4c(c(N5CCC6(CC5)OCCO6)n3n2)CCCC4)c1`, which inhibition is on record?
Answer: 56.5% (active)

Question: For `Cc1ccc(OCCCCN2CCCCC2)c(Br)c1`, which inhibition is on record?
Answer: 0% [the number is a placeholder, only the call stands]

Question: For `N=c1c2c3c(sc2nc2n1CCCCC2)CCCC3`, which inhibition is on record?
Answer: 87% (active)

Question: For `COc1ccccc1C(CNC(=O)c1cccc(NS(=O)(=O)c2ccc(Br)cc2)c1)N(C)C` (stereo not given), which inhibition is on record?
Answer: 85% (active)

Question: Which inhibition does the source give for `COc1cc(/C=C(\C#N)c2nc3ccccc3[nH]2)ccc1O` here?
Answer: 80.5% (active)

Question: Which inhibition does the source give for `OCCC1CN(Cc2ccc3nsnc3c2)CCN1C1CCCC1` (stereo not given) here?
Answer: 82.5% (active)

Question: With `O=C(CN1CCCCCC1)Nc1ccc(S(=O)(=O)N2CCCCC2)cc1` as the compound, how does the inhibition read?
Answer: 65% (active)

Question: With `C#CC(CCN1CCCCC1)(OC)c1ccccc1` (stereo not given) as the compound, how does the inhibition read?
Answer: 93% (active)

Question: Which inhibition does the source give for `CCCCCC(O)(CCN1CCCCC1)c1ccccc1` (stereo not given) here?
Answer: 93% (active)

Question: For `Cc1nc(N2CCN(c3ccccn3)CC2)c2c(C)c(C(=O)Nc3ccc(F)cc3)sc2n1`, which inhibition is on record?
Answer: 91% (active)

Question: With `CCOc1ccc(C(CC(=O)O)NC(=O)COc2ccccc2)cc1` (stereo not given) as the compound, how does the inhibition read?
Answer: 0% [the number is a placeholder, only the call stands]

Question: With `COc1ccc(/C=C(\C#N)c2c[nH]c3ccccc23)cc1` as the compound, how does the inhibition read?
Answer: 85% (active)

Question: Which inhibition does the source give for `Cc1ccc(N2C(=O)CC(Nc3cccc4ccccc34)C2=O)cc1` (stereo not given) here?
Answer: 0% [the number is a placeholder, only the call stands]

Question: Which inhibition does the source give for `Cc1ccccc1C(OCCN(C)C)C1CCCCC1` (stereo not given) here?
Answer: 91% (active)

Question: With `COc1ccc(C(=O)Nc2nc(-c3ccc(S(=O)(=O)N4CCOCC4)cc3)cs2)cc1` as the compound, how does the inhibition read?
Answer: 85.5% (active)

Question: With `Cc1cccc(-c2nc(Nc3ccc(O)cc3)c3ccccc3n2)c1` as the compound, how does the inhibition read?
Answer: 80% (active)

Question: With `Cc1oc2c(F)c(F)c(F)c(F)c2c1S(=O)(=O)Nc1cccc(C(F)(F)F)c1` as the compound, how does the inhibition read?
Answer: 92% (active)

Question: For `CCCN(CCc1ccccc1)C1CCc2c(O)cccc2C1` (stereo not given), which inhibition is on record?
Answer: 78% (active)

Question: For `COc1ccc(C(=O)NC2CCCc3c2cnn3-c2cccc(C)c2C)c(OC)n1` (stereo not given), which inhibition is on record?
Answer: 91% (active)

Question: Which inhibition does the source give for `COc1cccc(CNC(=O)CCC2CCCN(Cc3ccc(OC(F)F)cc3)C2)c1` (stereo not given) here?
Answer: 74% (active)

Question: Which inhibition does the source give for `CCC1C=C(c2ccccc2)C=CN=C1N(CC)CC` (stereo not given) here?
Answer: 84% (active)

Question: For `S=c1[nH]nc(-c2ccc(Cl)cc2)n1CC1CCCO1` (stereo not given), which inhibition is on record?
Answer: 59% (active)

Question: With `COc1ccc(CN(C)C(=O)c2cc(-c3ccc(C)cc3C)nc3ccccc23)c(OC)c1OC` as the compound, how does the inhibition read?
Answer: 90% (active)

Question: For `CN(C)c1ccc(/C=C2\NC(=S)N(Cc3ccccc3)C2=O)cc1`, which inhibition is on record?
Answer: 79.5% (active)

Question: For `Cc1ccc(C)c(N2CCN(C(=O)CCCn3c(=O)c4cccn4c4cccnc43)CC2)c1`, which inhibition is on record?
Answer: 85.5% (active)

Question: With `O=C(Cn1c(N2CCN(C/C=C/c3ccccc3)CC2)nc2ccccc21)c1ccccc1` as the compound, how does the inhibition read?
Answer: 91.5% (active)

Question: For `COc1ccc(CN2CCCC(C(=O)c3ccc(Cl)cc3)C2)cc1Cn1cncn1` (stereo not given), which inhibition is on record?
Answer: 93% (active)

Question: Which inhibition does the source give for `CN1CCN(C(=O)N2c3ccccc3CCc3ccccc32)CC1` here?
Answer: 90.5% (active)

Question: Which inhibition does the source give for `Oc1ccccc1N1CCN(c2ncnc3sc(-c4ccccc4)cc23)CC1` here?
Answer: 87.5% (active)

Question: Which inhibition does the source give for `Cc1ccc(OS(=O)(=O)c2ccc(-c3csc(C)n3)s2)c(C)c1` here?
Answer: 82% (active)

Question: With `CC(C)C(c1nnnn1CCc1ccccc1)N1CCN(C(=O)c2ccco2)CC1` (stereo not given) as the compound, how does the inhibition read?
Answer: 87.5% (active)

Question: For `CN(C)CCOc1ccc(Cl)cc1C(C)(C)C`, which inhibition is on record?
Answer: 81.5% (active)

Question: For `CCc1c(C)sc(NC(=O)c2ccc(Br)o2)c1C(=O)OC`, which inhibition is on record?
Answer: 69.5% (active)

Question: Which inhibition does the source give for `Cc1cc2oc3ccc(NCCC4CCCN4C)cc3c(=O)c2cc1C` (stereo not given) here?
Answer: 91% (active)

Question: With `COC(=O)c1ccc(CN2CCC(CO)(Cc3ccc(OC)cc3)CC2)cc1` as the compound, how does the inhibition read?
Answer: 92% (active)
